Among the data in ChEMBL document CHEMBL1157539, “Thousands of chemical starting points for antimalarial lead identification” (Nature, 2010) are Inhibition values, retold here.

Holding throughout (type): functional
In test [1] the test system is Plasmodium falciparum. In words: GSK_TCMDC: Inhibition of Plasmodium falciparum 3D7 in whole red blood cells, using parasite LDH activity as an index of growth. Test compounds present at 2uM.
In test [2] the test system is Plasmodium falciparum. In words: GSK_TCMDC: Inhibition of Plasmodium falciparum Dd2 in whole red blood cells, using parasite LDH activity as an index of growth. Test compounds present at 2uM.
A further test deals with HepG2. The experiment in a line: GSK_TCMDC: Percent inhibition of human HepG2 cell line. Test compounds present at 10uM.

On to `CCCCc1cc(NCc2ccncc2)nc(Nc2cccc(OC)c2)n1`, for which the Inhibition with Plasmodium falciparum [1] was 100%; in the test with Plasmodium falciparum [2] it was 56%; with HepG2, 41%.

In the case of `Cc1cc(-c2ccc3occ(CCN)c3c2)cnc1N`, the figures for the Inhibition in the test on Plasmodium falciparum [1], in the test on Plasmodium falciparum [2] and in the test with HepG2 were 92%, 56% and 0%, respectively.

`CCNc1cc(C)nc(Nc2ccc(NC(=O)c3ccccc3Br)cc2)n1`: the Inhibition in the test on Plasmodium falciparum [1] came out at 100%; with Plasmodium falciparum [2] it was 56%; in the test on HepG2 it was 46%.

As to `O=c1cc(NC[C@H]2CCC[C@@H]2NC2CCCc3c2[nH]c2ccccc32)[nH]c2ccccc12` (stereo partly drawn), the Inhibition is 100% in the test on Plasmodium falciparum [1], 25% in the test with Plasmodium falciparum [2] and 6% in the test with HepG2.

With `CCCc1ccc(N2C(N)=NC(N)=NC2(C)C)cc1.Cl`, the figures for the Inhibition in the test with Plasmodium falciparum [1], in the test with Plasmodium falciparum [2] and in the test on HepG2 were 94%, 0% and 59%, respectively.

For `COCCN(C)CCCOc1cc2c(cc1OC)ncn2-c1cc(OCc2ccccc2C(F)(F)F)c(C(N)=O)s1.Cl`, the Inhibition was determined as 98% in the test with Plasmodium falciparum [1], 49% in the test on Plasmodium falciparum [2] and 24% with HepG2.

On to `Cl.c1ccc(-c2cc(NCCNc3cc(-c4ccccc4)nc4ccccc34)c3ccccc3n2)cc1`, for which the Inhibition with Plasmodium falciparum [1] worked out at 99%; in the test with Plasmodium falciparum [2] it was 11%; with HepG2, 0%.

As to `O=C(O)C(F)(F)F.Oc1ccc(CN2CCC(NCc3cccc(C(F)(F)F)c3)CC2)cc1`, the Inhibition in the test with Plasmodium falciparum [1] is given as 100%; in the test on Plasmodium falciparum [2] it was 64%; in the test on HepG2, 10%.

Turning to `O=C(Cc1c[nH]cn1)Nc1cccc(-c2cccc(-c3nc4cc(C(F)(F)F)ccc4[nH]3)c2)c1`, the Inhibition in the test on Plasmodium falciparum [1] is 100%; with Plasmodium falciparum [2] it was 100%; in the test with HepG2 it was 35%.

For the molecule `O=C(c1ccccc1)N1COCC(CCN2CCC(N3CCCC3)CC2)(c2ccc(Cl)c(Cl)c2)C1` (stereo not drawn), the Inhibition in the test with Plasmodium falciparum [1] came to 83%; in the test with Plasmodium falciparum [2], 9%; with HepG2, 18%.

For `CC(Oc1ccc(Cl)cc1)C(=O)N(C)C1CCN(CCCCCNC(=O)/C=C/c2ccc(Cl)c(Cl)c2)CC1` (stereo not drawn), the Inhibition with Plasmodium falciparum [1] was 85%; in the test with Plasmodium falciparum [2], 10%; in the test on HepG2, 61%.
